Experiment in all cases: protein-binding microarray (PBM); PBM: ~300 nM protein, 6 mM HEPES pH 7.8, 80 mM KCl, 0.5 mM EDTA, 0.5 mM EGTA, 6% glycerol, 35 ng/ul poly-dIdC, 1% milk, 1 h, room temperature; Ap Aiptasia and Nv Nematostella (sea anemones) / Co Capsaspora / Aq Amphimedon (sponge) / Dm Drosophila / Hu human; RHD is the Rel homology domain; high values mean tight binding
Common to all, as to conditions: dsDNA, one strand shown

In one assay the target is T1, GST-Ap-NF-kB RHD (Exaiptasia pallida (Aiptasia), UniProt A0A913YAJ5 2-422).
T1 sequence: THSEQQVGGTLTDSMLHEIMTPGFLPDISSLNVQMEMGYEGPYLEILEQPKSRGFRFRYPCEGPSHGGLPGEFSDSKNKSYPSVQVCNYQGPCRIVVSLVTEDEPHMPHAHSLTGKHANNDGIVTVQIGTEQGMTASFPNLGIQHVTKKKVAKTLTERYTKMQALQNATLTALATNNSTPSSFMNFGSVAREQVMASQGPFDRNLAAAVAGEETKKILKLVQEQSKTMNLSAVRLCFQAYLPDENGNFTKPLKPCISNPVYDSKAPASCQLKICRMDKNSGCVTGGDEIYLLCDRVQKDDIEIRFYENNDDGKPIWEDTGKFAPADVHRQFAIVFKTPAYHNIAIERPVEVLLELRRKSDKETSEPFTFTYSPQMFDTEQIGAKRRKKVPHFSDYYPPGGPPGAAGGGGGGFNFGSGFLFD

Assay [1] has as its target T2, GST-Nv-NF-kB (Cys allele) (Nematostella vectensis, UniProt E5G601 2-411).
T2 sequence: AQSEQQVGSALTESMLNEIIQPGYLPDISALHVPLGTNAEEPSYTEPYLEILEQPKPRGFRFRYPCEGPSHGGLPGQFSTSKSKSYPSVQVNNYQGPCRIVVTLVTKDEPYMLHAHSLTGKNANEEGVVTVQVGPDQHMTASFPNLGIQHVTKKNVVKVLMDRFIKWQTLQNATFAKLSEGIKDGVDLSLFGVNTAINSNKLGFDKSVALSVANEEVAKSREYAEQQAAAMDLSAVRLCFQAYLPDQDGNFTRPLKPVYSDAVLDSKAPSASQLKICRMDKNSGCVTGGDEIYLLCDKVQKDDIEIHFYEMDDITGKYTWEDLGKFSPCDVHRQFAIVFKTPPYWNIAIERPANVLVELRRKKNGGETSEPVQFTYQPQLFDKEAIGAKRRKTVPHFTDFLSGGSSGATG

The next assay addresses T3, GST-Co-NF-kB (Capsaspora owczarzaki, UniProt F1ARL5 200-546).
T3 sequence: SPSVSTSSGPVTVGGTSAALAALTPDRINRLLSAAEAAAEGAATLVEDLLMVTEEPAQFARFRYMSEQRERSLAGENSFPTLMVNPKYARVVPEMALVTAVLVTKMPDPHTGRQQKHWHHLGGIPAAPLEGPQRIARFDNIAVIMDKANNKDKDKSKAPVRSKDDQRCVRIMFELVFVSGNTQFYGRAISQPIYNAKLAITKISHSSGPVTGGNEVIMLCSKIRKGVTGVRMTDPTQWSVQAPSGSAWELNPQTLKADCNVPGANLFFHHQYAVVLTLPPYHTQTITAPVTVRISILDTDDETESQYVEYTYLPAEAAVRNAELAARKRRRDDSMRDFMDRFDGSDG

The target in a further assay is T4, GST-Dm-Relish (Drosophila melanogaster, UniProt Q94527 99-473).
T4 sequence: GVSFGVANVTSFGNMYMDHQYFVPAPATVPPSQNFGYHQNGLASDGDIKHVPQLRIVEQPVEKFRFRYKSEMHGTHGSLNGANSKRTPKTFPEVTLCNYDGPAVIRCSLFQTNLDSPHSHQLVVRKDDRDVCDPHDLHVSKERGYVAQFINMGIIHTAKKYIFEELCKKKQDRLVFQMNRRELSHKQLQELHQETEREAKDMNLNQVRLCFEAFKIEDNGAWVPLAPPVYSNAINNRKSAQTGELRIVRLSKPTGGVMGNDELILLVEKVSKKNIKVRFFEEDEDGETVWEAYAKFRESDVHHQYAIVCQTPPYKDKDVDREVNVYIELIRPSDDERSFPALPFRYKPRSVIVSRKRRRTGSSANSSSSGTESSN

For the next assay, the target named is T5, GST-Aq-NF-kB (Amphimedon queenslandica, UniProt A9Y5G7 2-389).
T5 sequence: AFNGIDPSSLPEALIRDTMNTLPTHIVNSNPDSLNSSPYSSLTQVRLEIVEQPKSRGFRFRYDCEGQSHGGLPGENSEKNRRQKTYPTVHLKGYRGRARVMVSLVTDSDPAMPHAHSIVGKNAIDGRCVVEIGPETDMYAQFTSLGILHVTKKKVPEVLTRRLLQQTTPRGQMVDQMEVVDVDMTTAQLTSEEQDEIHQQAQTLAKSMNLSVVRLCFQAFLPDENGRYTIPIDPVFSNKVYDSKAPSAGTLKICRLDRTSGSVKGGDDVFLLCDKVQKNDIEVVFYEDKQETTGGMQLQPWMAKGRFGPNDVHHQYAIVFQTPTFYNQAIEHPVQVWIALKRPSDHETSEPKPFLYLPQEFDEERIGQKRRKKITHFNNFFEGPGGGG

The target in a further assay is GST-Hu-p50 (Homo sapiens, UniProt P19838 7-356).
GST-Hu-p50, sequence (P19838 7-356): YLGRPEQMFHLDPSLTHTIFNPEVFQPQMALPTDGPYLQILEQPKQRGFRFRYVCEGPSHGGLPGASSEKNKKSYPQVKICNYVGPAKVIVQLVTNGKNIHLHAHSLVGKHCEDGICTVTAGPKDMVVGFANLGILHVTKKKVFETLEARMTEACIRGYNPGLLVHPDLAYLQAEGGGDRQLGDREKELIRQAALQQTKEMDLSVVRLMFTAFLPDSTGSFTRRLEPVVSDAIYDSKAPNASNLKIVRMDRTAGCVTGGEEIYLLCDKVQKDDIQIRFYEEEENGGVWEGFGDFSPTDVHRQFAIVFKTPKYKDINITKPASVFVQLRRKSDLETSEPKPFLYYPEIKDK

Turning to “CCGATTAACATCAAGGGGGGACTTGATGTTAATCGGGTCTTGATTCGCTTGACGCTGCTG”, the binding signal in the assay with GST-Ap-NF-kB RHD worked out at 4.76 z-score; in assay [1], 5.56 z-score; with GST-Co-NF-kB, 5.68 z-score; with GST-Dm-Relish it was 5.09 z-score; with GST-Aq-NF-kB, 5.14 z-score; in the assay with GST-Hu-p50, 5.19 z-score.

With “CCGATTAACATCAGACAACCCCCTGATGTTAATCGGGTCTTGATTCGCTTGACGCTGCTG”, the binding signal came out at 5.23 z-score in the assay with GST-Ap-NF-kB RHD; 4.47 z-score in assay [1]; 1.95 z-score in the assay with GST-Co-NF-kB; 5.15 z-score with GST-Dm-Relish; 4.98 z-score in the assay with GST-Aq-NF-kB; 5.28 z-score with GST-Hu-p50.

“CCGATTAACATCAGGAGATCCCCTGATGTTAATCGGGTCTTGATTCGCTTGACGCTGCTG”: the binding signal with GST-Ap-NF-kB RHD came to 7.87 z-score; in assay [1], 8.09 z-score; with GST-Co-NF-kB, 2.55 z-score; with GST-Dm-Relish it was 8.66 z-score; with GST-Aq-NF-kB it was 8.6 z-score; with GST-Hu-p50 it was 5.88 z-score.

Turning to “CCGATTAACATCAGGAGTCCCCCTGATGTTAATCGGGTCTTGATTCGCTTGACGCTGCTG”, the binding signal was 8.32 z-score with GST-Ap-NF-kB RHD; 6.17 z-score in assay [1]; 4.42 z-score with GST-Co-NF-kB; 8.71 z-score in the assay with GST-Dm-Relish; 6.95 z-score with GST-Aq-NF-kB; 5.55 z-score in the assay with GST-Hu-p50.

With “CCGATTAACATCAAATTCCCTTATGATGTTAATCGGGTCTTGATTCGCTTGACGCTGCTG”, the binding signal in the assay with GST-Ap-NF-kB RHD turned out to be 3.4 z-score; in assay [1], 5.97 z-score; in the assay with GST-Co-NF-kB it was 2.16 z-score; with GST-Dm-Relish it was 3.37 z-score; with GST-Aq-NF-kB it was 5.01 z-score; in the assay with GST-Hu-p50, 4.42 z-score.

As to “CCGATTAACATCACTAAACCCCCTGATGTTAATCGGGTCTTGATTCGCTTGACGCTGCTG”, the binding signal with GST-Ap-NF-kB RHD was 6.72 z-score; in assay [1] it was 4.83 z-score; with GST-Co-NF-kB it was 3.32 z-score; with GST-Dm-Relish, 7.51 z-score; in the assay with GST-Aq-NF-kB, 4.92 z-score; with GST-Hu-p50, 6.25 z-score.

Take “CCGATTAACATCAGGGGGGAGACTGATGTTAATCGGGTCTTGATTCGCTTGACGCTGCTG”: the binding signal in the assay with GST-Ap-NF-kB RHD is 5.88 z-score; in assay [1], 4.78 z-score; in the assay with GST-Co-NF-kB it was 6.95 z-score; in the assay with GST-Dm-Relish it was 3.61 z-score; with GST-Aq-NF-kB, 4.79 z-score; with GST-Hu-p50, 6.44 z-score.

Take “CCGATTAACATCAAACCCCCCCTTGATGTTAATCGGGTCTTGATTCGCTTGACGCTGCTG”: the binding signal is 6.49 z-score with GST-Ap-NF-kB RHD; 4.97 z-score in assay [1]; 4.6 z-score with GST-Co-NF-kB; 7.14 z-score with GST-Dm-Relish; 5.59 z-score in the assay with GST-Aq-NF-kB; 5.38 z-score with GST-Hu-p50.

Turning to “CCGATTAACATCAGGGATGCCCCTGATGTTAATCGGGTCTTGATTCGCTTGACGCTGCTG”, the binding signal turned out to be 6.96 z-score with GST-Ap-NF-kB RHD; 8.09 z-score in assay [1]; 1.84 z-score in the assay with GST-Co-NF-kB; 9.08 z-score with GST-Dm-Relish; 8.39 z-score with GST-Aq-NF-kB; 5.89 z-score with GST-Hu-p50.

Turning to “CCGATTAACATCAAACCTTCCCCTGATGTTAATCGGGTCTTGATTCGCTTGACGCTGCTG”, the binding signal in the assay with GST-Ap-NF-kB RHD came out at 4.68 z-score; in assay [1], 5.62 z-score; in the assay with GST-Co-NF-kB, 6.54 z-score; with GST-Dm-Relish, 3.12 z-score; in the assay with GST-Aq-NF-kB, 4.92 z-score; with GST-Hu-p50 it was 4.13 z-score.

Turning to “CCGATTAACATCACAAATACCCCTGATGTTAATCGGGTCTTGATTCGCTTGACGCTGCTG”, the binding signal worked out at 5.46 z-score in the assay with GST-Ap-NF-kB RHD; 4.42 z-score in assay [1]; 4.04 z-score in the assay with GST-Co-NF-kB; 3.75 z-score with GST-Dm-Relish; 4.3 z-score with GST-Aq-NF-kB; 5.3 z-score in the assay with GST-Hu-p50.

In the case of “CCGATTAACATCAGAAATTACCCTGATGTTAATCGGGTCTTGATTCGCTTGACGCTGCTG”, the binding signal was determined as 3.88 z-score in the assay with GST-Ap-NF-kB RHD; 6.24 z-score in assay [1]; 2.87 z-score in the assay with GST-Co-NF-kB; 4.39 z-score with GST-Dm-Relish; 5.95 z-score with GST-Aq-NF-kB; 4.72 z-score with GST-Hu-p50.

With “CCGATTAACATCACCGAACCCCCTGATGTTAATCGGGTCTTGATTCGCTTGACGCTGCTG”, the binding signal with GST-Ap-NF-kB RHD was 5.86 z-score; in assay [1], 3.55 z-score; in the assay with GST-Co-NF-kB it was 2.04 z-score; in the assay with GST-Dm-Relish, 4.86 z-score; with GST-Aq-NF-kB it was 3.82 z-score; in the assay with GST-Hu-p50, 5.57 z-score.
